# Data reported in publication PMC7862700, “An all-to-all approach to the identification of sequence-specific readers for epigenetic DNA modifications on cytosine”.
# What was measured:
# Assay in all cases: DAPPL (digital affinity profiling via proximity ligation, sequencing); 10 mM Tris-HCl pH 7.5, 50 mM NaCl, 1 mM DTT, 4% glycerol, room temperature, 30 min; GST-TFs on glutathione beads, 16-mer random dsDNA library, 0.1% formaldehyde crosslink after washing; high values mean tight binding
# Details in all cases: protein: recombinant; tags: N-terminal GST; dsDNA, one strand shown
# FLI1 = molecular target: T1, FLI1 (Homo sapiens, UniProt Q01543 1-452)
# T1 sequence: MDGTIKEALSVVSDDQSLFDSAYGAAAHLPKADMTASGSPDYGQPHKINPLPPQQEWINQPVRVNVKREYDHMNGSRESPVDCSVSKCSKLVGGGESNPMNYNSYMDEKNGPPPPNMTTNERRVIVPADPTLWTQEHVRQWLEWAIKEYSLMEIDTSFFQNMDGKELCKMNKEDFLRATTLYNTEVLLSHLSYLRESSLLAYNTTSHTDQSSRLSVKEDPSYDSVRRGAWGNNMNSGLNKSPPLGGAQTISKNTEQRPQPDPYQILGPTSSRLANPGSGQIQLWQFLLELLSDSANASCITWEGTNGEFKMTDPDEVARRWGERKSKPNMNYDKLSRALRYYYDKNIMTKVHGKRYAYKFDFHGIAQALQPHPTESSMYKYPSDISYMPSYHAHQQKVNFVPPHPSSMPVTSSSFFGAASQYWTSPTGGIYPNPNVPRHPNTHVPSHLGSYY
# Outline: (§1)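 In yeast, human transcription factors were expressed with a GST fusion, then pulled down on glutathione beads and given DNA barcodes. Pooled with a tag-only sample, they were exposed to 200 nmole of a 16-mer random double-stranded DNA library (Tris/NaCl/DTT/glycerol buffer, room temperature, 30 min), washed, crosslinked with 0.1% formaldehyde, proximity-ligated using BsaI/T4 ligase for 1 h at 37 °C, PCR-amplified and read on an Illumina NextSeq500. Each hexamer's frequency of reads for a factor, divided by the matching frequency for the tag-only sample, gives the binding signal.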
# ELK1 = molecular target: T2, ELK1 (Homo sapiens, UniProt P19419 1-428)
# T2 sequence: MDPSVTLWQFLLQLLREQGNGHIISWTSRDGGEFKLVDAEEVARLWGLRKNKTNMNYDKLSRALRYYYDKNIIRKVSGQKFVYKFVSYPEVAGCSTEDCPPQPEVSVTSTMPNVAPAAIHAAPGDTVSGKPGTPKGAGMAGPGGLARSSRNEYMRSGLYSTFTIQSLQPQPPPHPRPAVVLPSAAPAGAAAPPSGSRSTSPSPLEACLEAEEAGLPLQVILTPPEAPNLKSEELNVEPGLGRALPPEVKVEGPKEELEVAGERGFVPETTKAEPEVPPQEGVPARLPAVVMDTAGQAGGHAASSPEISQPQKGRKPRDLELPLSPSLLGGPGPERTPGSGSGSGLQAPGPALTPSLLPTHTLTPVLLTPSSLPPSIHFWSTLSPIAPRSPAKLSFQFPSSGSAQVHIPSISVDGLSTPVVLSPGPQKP
# Outline: as §1
# GABPA = molecular target: T3, GABPA (Homo sapiens, UniProt Q06546 1-454)
# T3 sequence: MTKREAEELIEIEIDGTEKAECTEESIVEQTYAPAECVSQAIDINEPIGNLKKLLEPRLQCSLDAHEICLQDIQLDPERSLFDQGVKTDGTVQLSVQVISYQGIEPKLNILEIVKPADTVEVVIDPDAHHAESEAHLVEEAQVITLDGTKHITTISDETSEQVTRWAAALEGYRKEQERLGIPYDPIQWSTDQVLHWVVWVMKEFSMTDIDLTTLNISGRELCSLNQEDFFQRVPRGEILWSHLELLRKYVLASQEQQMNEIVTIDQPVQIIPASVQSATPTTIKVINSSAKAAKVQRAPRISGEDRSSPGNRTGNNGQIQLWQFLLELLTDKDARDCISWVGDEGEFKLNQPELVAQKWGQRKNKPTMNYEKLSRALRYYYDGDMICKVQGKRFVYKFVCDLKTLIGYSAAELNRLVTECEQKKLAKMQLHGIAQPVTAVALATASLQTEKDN
# Outline: as §1
# ERG = molecular target: T4, ERG (Homo sapiens, UniProt P11308 1-479)
# T4 sequence: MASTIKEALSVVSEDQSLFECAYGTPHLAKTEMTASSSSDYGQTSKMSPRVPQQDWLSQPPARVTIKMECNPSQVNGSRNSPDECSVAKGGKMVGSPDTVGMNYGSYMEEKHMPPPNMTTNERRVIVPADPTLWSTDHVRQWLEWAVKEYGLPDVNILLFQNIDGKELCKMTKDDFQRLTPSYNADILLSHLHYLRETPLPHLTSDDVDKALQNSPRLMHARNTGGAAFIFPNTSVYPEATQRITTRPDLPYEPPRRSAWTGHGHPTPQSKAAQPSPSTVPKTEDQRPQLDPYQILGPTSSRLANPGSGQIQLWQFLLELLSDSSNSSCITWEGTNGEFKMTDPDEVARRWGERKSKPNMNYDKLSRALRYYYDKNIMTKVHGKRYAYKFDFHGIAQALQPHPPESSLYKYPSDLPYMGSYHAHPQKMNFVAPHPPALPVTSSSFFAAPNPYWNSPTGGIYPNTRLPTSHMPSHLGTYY
# Outline: as §1
# ELF1 = ELF1 (Homo sapiens, UniProt P32519 1-619)
# Chain of ELF1 (P32519 whole entry): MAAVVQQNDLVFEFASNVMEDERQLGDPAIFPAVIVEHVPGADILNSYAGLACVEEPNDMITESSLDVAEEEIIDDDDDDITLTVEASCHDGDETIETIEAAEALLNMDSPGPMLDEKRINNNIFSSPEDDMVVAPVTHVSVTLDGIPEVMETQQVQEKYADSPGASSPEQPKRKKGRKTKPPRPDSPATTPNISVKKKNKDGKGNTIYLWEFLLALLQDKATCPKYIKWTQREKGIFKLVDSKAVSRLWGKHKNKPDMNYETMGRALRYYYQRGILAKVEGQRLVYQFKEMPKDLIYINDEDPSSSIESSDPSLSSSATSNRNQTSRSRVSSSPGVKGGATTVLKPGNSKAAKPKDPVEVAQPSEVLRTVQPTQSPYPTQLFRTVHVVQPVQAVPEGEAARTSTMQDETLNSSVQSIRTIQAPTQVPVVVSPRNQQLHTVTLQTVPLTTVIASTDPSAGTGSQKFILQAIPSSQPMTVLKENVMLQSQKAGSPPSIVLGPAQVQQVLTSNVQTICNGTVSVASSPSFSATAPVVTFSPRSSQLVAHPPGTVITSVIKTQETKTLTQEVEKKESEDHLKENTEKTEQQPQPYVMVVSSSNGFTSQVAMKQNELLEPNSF
# Outline: as §1
# EHF = molecular target: T5, EHF (Homo sapiens, UniProt Q9NZC4 1-300)
# T5 sequence: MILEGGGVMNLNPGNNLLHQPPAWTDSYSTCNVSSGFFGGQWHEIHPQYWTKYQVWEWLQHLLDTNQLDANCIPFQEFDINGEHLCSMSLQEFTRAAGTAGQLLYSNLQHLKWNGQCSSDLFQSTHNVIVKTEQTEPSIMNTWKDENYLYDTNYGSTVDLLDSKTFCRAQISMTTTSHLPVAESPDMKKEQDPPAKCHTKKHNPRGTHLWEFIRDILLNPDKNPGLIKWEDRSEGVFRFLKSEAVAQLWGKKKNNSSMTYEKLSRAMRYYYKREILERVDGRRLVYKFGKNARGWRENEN
# Outline: as §1
# SPI1 = SPI1 (Homo sapiens, UniProt P17947 1-270)
# Outline: as §1
# SPIB = SPIB (Homo sapiens, UniProt Q01892 1-262)
# Chain of SPIB (Q01892 whole entry): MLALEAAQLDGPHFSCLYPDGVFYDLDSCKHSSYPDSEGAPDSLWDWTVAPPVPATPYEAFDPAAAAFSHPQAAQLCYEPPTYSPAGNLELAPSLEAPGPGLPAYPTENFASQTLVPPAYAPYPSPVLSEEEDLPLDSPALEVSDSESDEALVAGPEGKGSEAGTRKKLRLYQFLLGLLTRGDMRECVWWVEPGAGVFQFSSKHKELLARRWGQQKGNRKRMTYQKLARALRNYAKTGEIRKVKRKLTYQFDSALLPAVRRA
# Outline: as §1
# ELK3 = molecular target: T6, ELK3 (Homo sapiens, UniProt P41970 1-407)
# T6 sequence: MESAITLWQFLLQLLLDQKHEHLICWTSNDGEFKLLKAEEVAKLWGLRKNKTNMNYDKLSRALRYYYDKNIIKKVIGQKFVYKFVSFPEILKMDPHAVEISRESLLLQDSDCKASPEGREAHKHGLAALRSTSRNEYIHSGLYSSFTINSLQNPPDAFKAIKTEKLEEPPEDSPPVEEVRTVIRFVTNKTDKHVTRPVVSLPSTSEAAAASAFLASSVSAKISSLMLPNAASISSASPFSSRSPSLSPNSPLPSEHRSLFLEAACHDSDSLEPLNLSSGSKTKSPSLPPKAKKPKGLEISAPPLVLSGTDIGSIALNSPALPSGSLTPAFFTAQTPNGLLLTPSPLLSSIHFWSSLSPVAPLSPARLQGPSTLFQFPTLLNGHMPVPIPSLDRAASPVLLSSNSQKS
# Outline: as §1
sequence,measurement,setting,value
TTTAAA,binding signal,FLI1,"1.27 fold enrichment (6-mer frequency, TF over GST control)"
same,binding signal,ELK1,"1.26 fold enrichment (6-mer frequency, TF over GST control)"
same,binding signal,GABPA,"1.19 fold enrichment (6-mer frequency, TF over GST control)"
same,binding signal,ERG,"1.2 fold enrichment (6-mer frequency, TF over GST control)"
same,binding signal,ELF1,"1.29 fold enrichment (6-mer frequency, TF over GST control)"
same,binding signal,EHF,"1.21 fold enrichment (6-mer frequency, TF over GST control)"
same,binding signal,SPI1,"1.31 fold enrichment (6-mer frequency, TF over GST control)"
same,binding signal,SPIB,"1.17 fold enrichment (6-mer frequency, TF over GST control)"
same,binding signal,ELK3,"1.32 fold enrichment (6-mer frequency, TF over GST control)"
